Inconclusive results are not listed. Entries that show only a call come without a potency. A structure can be active in one record and inactive in another. The source made the active and inactive calls. Unless noted, calls come from the whole dose curve; as a rule, active = well fitted curve in the direction sought with a large enough effect; inconclusive = small, poorly fitted or top-dose-only effect, or another doubt; inactive = no such curve, though single readings can be large; an effect the other way counts as inactive or inconclusive.
Columns and labels:
[1] = target: Beta-2 adrenergic receptor (Homo sapiens) (UniProt P07550); test: qHTS validation assay of beta-arrestin-biased ligands of beta2-adrenergic receptor (AID 485366); conditions: cell-based beta-arrestin recruitment to ADRB2, qHTS; series mostly up to 46.1 µM
Summary of the method: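 Arrestin-recruitment (Tango) reporter: ligand-bound beta2-AR recruits beta-arrestin, releasing tTA, which upregulates luciferase. Titrations of up to 46 microM incubated 18 hr at 37 degrees C before luminescent readout.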

[2] = target: Thioredoxin reductase 1, cytoplasmic (Rattus norvegicus) (UniProt O89049); test: qHTS Assay for Substrates of Mammalian Selenoprotein Thioredoxin Reductase 1 (TrxR1) (AID 488772); conditions: purified TrxR1, NADPH consumption substrate assay; series mostly up to 57.1 µM;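 note: NADPH fluorescence in the first read after selenite addition and not the 8 min delta; a drop in NADPH fluorescence below the no-compound background marks a TrxR1 substrate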
Chain of Thioredoxin reductase 1, cytoplasmic (Rattus norvegicus) (O89049 whole entry, looked up): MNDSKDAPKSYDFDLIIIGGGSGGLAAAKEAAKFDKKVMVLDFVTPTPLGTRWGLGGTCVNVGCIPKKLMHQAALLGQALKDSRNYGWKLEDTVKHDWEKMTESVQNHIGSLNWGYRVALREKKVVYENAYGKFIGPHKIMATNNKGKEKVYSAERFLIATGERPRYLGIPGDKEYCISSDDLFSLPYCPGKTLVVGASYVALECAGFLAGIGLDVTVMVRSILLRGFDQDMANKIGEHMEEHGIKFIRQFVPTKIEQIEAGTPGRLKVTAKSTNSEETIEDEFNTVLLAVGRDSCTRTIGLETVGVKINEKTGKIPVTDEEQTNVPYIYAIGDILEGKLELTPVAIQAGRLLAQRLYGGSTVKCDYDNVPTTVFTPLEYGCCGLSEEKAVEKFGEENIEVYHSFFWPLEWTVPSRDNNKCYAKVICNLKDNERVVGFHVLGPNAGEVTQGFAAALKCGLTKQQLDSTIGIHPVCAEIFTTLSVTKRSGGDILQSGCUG
Summary of the method: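 Quantitative HTS in Tris-HCl buffer at pH 7.5 with EDTA and Tween-20, using rat TrxR1, 400 uM NADPH and 400 uM selenite (final). A fall in initial NADPH fluorescence relative to background marked substrate behaviour.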

[3] = target: Thioredoxin reductase 1, cytoplasmic (Rattus norvegicus) (UniProt O89049); test: qHTS Assay for Inhibitors of Mammalian Selenoprotein Thioredoxin Reductase 1 (TrxR1) (AID 488773); conditions: purified TrxR1 enzyme activity; Potency: inhibition; series mostly up to 57.1 µM; note: nearly all actives have a fitted effect of over 40% in size; note: potency is the fitted concentration of half-maximal effect
Summary of the method: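 Steps: enzyme (90 nM) plus NADPH (400 uM final), 5 min at ~22 deg C; compound added, 15 min; selenite (400 uM final) added; fluorescence followed for 8 min. Concentration-response curves derived from the normalized delta values.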

[4] = target: M-phase phosphoprotein 8 (Homo sapiens) (UniProt Q99549); test: qHTS Validation Assay for Inhibitors for MPP8 Chromodomain Interactions with Methylated Histone Tails (AID 488949); conditions: AlphaScreen MPP8 binding to H3K9me3 peptide; series mostly up to 57.1 µM; note: nearly all actives have a fitted effect of over 55% in size; note: potency is the fitted concentration of half-maximal effect
Chain of M-phase phosphoprotein 8 (Homo sapiens) (Q99549 whole entry, looked up): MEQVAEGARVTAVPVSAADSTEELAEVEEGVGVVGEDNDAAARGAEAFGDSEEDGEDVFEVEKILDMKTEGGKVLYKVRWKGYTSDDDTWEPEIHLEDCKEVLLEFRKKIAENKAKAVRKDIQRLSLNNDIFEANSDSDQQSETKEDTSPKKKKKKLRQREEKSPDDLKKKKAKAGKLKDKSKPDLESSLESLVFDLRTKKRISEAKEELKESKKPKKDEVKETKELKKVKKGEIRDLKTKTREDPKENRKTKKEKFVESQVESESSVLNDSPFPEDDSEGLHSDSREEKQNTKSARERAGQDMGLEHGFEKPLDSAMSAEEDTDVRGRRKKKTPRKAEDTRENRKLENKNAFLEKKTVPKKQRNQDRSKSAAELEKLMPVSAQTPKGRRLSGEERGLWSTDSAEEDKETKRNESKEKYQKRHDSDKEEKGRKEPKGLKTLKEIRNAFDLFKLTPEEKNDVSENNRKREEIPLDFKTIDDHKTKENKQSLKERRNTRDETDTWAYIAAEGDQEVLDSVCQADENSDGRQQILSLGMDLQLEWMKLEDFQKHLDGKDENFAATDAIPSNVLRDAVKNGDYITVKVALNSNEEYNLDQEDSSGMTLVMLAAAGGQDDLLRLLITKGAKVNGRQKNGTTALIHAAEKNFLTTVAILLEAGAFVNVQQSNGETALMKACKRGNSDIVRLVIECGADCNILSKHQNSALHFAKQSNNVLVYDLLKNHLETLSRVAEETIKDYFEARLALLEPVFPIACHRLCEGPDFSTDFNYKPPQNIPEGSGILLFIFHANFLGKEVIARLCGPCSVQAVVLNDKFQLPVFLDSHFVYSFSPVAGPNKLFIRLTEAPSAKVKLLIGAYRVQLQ
Summary of the method: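 MPP8 (50 nM) was preincubated with biotinylated H3(1-18)K9me3 peptide (50 nM) in PBS pH 7.4, 0.01% Tween-20 for 30 min at room temperature, then with compounds for 30 min; binding was detected by AlphaScreen.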

[5] = target: Chromobox protein homolog 1 (Homo sapiens) (UniProt P83916); test: qHTS Validation Assay for Inhibitors of HP1-beta Chromodomain Interactions with Methylated Histone Tails (AID 488953); conditions: HP1-beta chromodomain / methylated histone peptide binding assay; series mostly up to 114 µM; note: nearly all actives have a fitted effect of over 50% in size; note: potency is the fitted concentration of half-maximal effect
Chain of Chromobox protein homolog 1 (Homo sapiens) (P83916 whole entry, looked up): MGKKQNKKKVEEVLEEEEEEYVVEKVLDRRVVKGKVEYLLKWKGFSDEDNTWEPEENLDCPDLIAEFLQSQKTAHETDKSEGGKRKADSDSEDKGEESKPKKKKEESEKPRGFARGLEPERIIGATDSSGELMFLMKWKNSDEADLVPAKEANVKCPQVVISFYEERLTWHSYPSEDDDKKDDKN
Summary of the method: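 Measured as loss of AlphaScreen luminescence from streptavidin donor and nickel acceptor beads (10 ug/mL final) bridging HP1-beta and biotin-H3(1-18)K9me3, each 50 nM. Compounds met the preassembled complex for 30 min at RT.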

[6] = target: Methanococcus maripaludis chaperonin (MmCpn) (UniProt Q6LX38); test: High-Throughput Screening for Modulators of Cytosolic Chaperonin Activity: MmCpn Primary Screen (AID 488978); conditions: Purified MmCpn ATPase activity, ADP HTRF detection, 10 min; series mostly up to 76.9 µM;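 note: 50 nM MmCpn enzyme hydrolysing 30 µM ATP at 37 °C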
Summary of the method: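 MmCpn (50 nM final) was preincubated with compound 5 min at RT, then 30 uM ATP (final) was added and the reaction ran 10 min at 37C. ADP produced was detected by Transcreener HTRF (ex 320 nm; em 590/665 nm).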

[7] = target: D(1A) dopamine receptor (Homo sapiens) (UniProt P21728); test: HTS Assay for Allosteric Agonists of the Human D1 Dopamine Receptor: Primary Screen for Agonists (AID 488981); conditions: Inducible HEK293 T-REx D1 cells, calcium-flux fluorescence, 180 s kinetic; series mostly up to 41.8 µM
Summary of the method: (§1)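 Calcium flux in an inducible, force-coupled HEK293 Trex D1 line (overnight at 30 C): agonist mode is the 180 s kinetic read after compound; potentiator mode is the following 180 s read after dopamine at EC20.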

[8] = target: D(1A) dopamine receptor (Homo sapiens) (UniProt P21728); test: HTS Assay for Allosteric Agonists of the Human D1 Dopamine Receptor: Primary Screen for Antagonists (AID 488983); conditions: D1 receptor cell assay, antagonist mode, qHTS titration; series mostly up to 41.8 µM;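 note: calcium flux response to an EC80 dopamine challenge measured with no-wash dye; nearly all actives have a fitted effect of over 65% in size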
Summary of the method: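 Screening of inducible HEK293 T-REx D1 cells: compound first, EC80 dopamine 180 s later, each phase read kinetically for calcium over 180 s.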

[9] = Validation screen for small molecules that induce genotoxicity in human embryonic kidney (HEK293T) cells expressing luciferase-tagged ELG1 (AID 493106); conditions: luminescence; series mostly up to 46.1 µM
Summary of the method: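 Reporter-gene quantitative HTS in HEK293T cells carrying luciferase-tagged ELG1, whose level climbs under genotoxic stress. Compound exposure lasts 16 hr at 37 °C before luciferase detection.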

[10] = target: ATPase family AAA domain-containing protein 5 (Homo sapiens) (UniProt Q96QE3); test: Validation screen for small molecules that inhibit ELG1-dependent DNA repair in human embryonic kidney (HEK293T) cells expressing luciferase-tagged ELG1 (AID 493107); conditions: HEK293T ELG1-luciferase level, luminescence, 5-fluorouridine co-treatment, 16 h; series mostly up to 46.1 µM;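 note: cells co-treated with the DNA-damaging agent 5-fluorouridine alongside compound; inhibitors lower the ELG1-luciferase luminescence signal; nearly all actives have a fitted effect of over 70% in size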
Chain of ATPase family AAA domain-containing protein 5 (Homo sapiens) (Q96QE3 whole entry, looked up, the tested form may be a part): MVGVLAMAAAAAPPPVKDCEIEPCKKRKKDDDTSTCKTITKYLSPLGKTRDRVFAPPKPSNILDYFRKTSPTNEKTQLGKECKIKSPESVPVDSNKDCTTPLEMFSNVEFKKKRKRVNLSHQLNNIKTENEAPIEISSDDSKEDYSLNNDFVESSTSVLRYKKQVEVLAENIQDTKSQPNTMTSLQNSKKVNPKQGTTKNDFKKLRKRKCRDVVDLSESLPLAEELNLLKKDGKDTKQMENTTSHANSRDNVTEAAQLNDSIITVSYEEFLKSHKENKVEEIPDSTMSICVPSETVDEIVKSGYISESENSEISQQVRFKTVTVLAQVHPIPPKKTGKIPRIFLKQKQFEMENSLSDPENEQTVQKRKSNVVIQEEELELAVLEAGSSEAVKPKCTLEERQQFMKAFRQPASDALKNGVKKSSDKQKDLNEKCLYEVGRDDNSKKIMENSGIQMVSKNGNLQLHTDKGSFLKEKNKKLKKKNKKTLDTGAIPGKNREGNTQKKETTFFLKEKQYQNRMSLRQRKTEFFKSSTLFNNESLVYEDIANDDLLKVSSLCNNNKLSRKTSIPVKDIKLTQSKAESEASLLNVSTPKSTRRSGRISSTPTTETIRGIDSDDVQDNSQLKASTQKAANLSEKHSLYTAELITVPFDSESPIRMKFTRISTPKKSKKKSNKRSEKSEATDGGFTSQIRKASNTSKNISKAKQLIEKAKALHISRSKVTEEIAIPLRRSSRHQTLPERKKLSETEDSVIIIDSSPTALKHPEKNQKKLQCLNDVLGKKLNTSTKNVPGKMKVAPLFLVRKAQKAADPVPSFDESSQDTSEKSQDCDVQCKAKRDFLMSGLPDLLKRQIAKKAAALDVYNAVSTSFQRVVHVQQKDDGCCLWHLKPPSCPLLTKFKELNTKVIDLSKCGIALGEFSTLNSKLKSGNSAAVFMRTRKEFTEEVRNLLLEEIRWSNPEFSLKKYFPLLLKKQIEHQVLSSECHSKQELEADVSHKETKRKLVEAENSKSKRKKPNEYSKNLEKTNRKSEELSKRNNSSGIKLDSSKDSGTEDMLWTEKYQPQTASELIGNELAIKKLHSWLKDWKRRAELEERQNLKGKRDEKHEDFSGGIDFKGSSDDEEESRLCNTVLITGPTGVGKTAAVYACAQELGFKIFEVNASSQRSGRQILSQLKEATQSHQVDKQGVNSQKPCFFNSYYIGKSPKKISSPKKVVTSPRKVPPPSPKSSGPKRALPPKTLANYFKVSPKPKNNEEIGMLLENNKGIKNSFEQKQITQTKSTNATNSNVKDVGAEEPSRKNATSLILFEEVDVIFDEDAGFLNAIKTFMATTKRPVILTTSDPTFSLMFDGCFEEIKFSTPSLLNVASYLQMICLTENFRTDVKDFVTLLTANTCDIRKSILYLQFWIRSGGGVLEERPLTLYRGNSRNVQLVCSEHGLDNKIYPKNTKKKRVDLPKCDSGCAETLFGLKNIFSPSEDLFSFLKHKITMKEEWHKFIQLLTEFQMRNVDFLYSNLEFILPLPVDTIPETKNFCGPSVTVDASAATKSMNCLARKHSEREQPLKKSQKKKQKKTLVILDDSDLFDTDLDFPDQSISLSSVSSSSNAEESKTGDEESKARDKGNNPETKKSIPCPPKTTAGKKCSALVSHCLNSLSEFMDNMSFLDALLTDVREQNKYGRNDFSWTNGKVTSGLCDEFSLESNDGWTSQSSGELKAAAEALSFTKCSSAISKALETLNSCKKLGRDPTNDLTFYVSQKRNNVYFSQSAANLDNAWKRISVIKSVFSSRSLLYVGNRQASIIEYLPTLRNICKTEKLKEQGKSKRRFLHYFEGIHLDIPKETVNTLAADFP
Summary of the method: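 Quantitative HTS in HEK293T cells carrying luciferase-tagged ELG1, stimulated with 5-fluorouridine alongside compound for 16 hr. Loss of luciferase signal marks inhibition of ELG1 response.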

[11] = target: ATP-dependent 6-phosphofructokinase (Trypanosoma brucei brucei) (UniProt O15648); test: qHTS Validation Assay to Find Inhibitors of T. brucei phosphofructokinase (AID 485368); conditions: T. brucei PFK enzyme assay, qHTS 7-point titration; series mostly up to 57.5 µM
Chain of ATP-dependent 6-phosphofructokinase (Trypanosoma brucei brucei) (O15648 whole entry, looked up): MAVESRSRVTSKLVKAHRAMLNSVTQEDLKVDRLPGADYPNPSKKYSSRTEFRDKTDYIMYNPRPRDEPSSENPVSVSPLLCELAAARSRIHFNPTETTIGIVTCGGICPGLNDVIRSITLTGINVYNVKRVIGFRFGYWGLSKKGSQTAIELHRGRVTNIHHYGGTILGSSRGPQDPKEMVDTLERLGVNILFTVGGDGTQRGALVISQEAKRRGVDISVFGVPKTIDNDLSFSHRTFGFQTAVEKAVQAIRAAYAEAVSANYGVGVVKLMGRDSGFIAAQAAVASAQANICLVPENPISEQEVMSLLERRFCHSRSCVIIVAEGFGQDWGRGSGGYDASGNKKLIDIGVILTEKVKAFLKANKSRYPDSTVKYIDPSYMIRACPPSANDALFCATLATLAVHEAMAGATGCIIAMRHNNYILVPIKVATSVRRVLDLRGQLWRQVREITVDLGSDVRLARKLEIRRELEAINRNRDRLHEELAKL
Summary of the method: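 Steps: substrate mix (0.5 mM F6P, 0.1 mM ATP, MgCl2, TEA pH 8.0); compound; 1.25 nM T. brucei PFK; 45 min RT; ATP depletion 10 min; ADP-to-ATP detection 10 min; luminescence read; curve fitting and classification.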

[12] = Quantitative high throughput screen for delayed death inhibitors of the malarial parasite plastid, 96 hour incubation (AID 488745); conditions: Plasmodium falciparum growth; series mostly up to 28.7 µM;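 note: luciferase-expressing P. falciparum in erythrocytes at 2% hematocrit and 0.1% parasitemia; nearly all actives have a fitted effect of over 70% in size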
Summary of the method: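 Growth of reporter-bearing P. falciparum in red cells is measured after 96 h with compound, covering two erythrocytic cycles. Luminescence from the integrated luciferase serves as the growth signal.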

[13] = Quantitative high throughput screen for delayed death inhibitors of the malarial parasite plastid, 48 hour incubation (AID 488752); conditions: Plasmodium falciparum growth; series mostly up to 28.7 µM; note: nearly all actives have a fitted effect of over 65% in size; note: potency is the fitted concentration of half-maximal effect
Summary of the method: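 One parasite generation (48 h, 37 C, 5% CO2) of luciferase-reporter P. falciparum in erythrocytes is run with test compound; decreased luminescence indicates inhibited growth.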

[14] = target: Flap endonuclease 1 (Homo sapiens) (UniProt P39748); test: qHTS Validation Assay for the Inhibitors of Human Flap endonuclease 1 (FEN1) (AID 488816); conditions: FEN1 nuclease activity, fluorogenic DNA substrate; series mostly up to 57.1 µM
Summary of the method: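 Readings taken at 0 and 15 min after starting the reaction with 50 nM (final) substrate supplied the signal. Compounds had first sat with 10 nM FEN1 reagent for 15 min at room temperature. Values come from Hill-equation concentration-response fits.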

[15] = target: Transient receptor potential cation channel subfamily V member 1 (Homo sapiens) (UniProt Q8NER1); test: HTS Assay for Compounds that Act as Enhancers of the Vanilloid Receptor 1 (AID 488979); conditions: TRPV1-expressing cells, enhancer of channel activity, stimulated with capsaicin at EC20; series mostly up to 41.7 µM
Summary of the method: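 Calcium influx kinetics via Fluo-8 (480/520 nm) in TRPV1-expressing cells, 2000/well cultured overnight at 35.5C. Compound-alone read 3 min (agonist phase), followed by EC20 capsaicin challenge for 2 min (enhancer phase).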

[16] = target: Thyrotropin receptor (Homo sapiens) (UniProt P16473); test: qHTS Assay for Antagonists of the Thyroid Stimulating Hormone Receptor (AID 488980); conditions: TSHR-expressing cells, cAMP antagonist read-out; series mostly up to 57.5 µM
Chain of Thyrotropin receptor (Homo sapiens) (P16473 whole entry, looked up): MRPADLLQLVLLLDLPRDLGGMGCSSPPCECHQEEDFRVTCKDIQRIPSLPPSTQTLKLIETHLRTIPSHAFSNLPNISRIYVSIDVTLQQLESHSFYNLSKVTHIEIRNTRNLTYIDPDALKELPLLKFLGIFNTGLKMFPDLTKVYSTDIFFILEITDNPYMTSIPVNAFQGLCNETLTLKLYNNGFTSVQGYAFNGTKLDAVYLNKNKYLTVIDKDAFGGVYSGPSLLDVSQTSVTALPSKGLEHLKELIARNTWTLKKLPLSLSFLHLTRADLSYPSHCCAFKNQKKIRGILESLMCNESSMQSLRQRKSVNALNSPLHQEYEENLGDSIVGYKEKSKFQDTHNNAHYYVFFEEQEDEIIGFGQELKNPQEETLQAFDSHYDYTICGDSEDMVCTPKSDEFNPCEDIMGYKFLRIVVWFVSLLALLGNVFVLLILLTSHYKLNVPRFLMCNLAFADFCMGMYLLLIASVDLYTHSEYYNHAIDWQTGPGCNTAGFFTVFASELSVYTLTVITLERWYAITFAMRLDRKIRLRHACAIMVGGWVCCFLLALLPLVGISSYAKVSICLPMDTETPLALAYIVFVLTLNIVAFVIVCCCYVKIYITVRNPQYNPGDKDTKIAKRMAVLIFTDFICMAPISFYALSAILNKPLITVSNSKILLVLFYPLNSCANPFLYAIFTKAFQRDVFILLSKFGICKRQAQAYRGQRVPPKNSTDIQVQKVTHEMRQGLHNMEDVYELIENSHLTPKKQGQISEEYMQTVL
Summary of the method: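 HEK293 cells transfected with human TSHR, suspended in HEPES-buffered HBSS with 70 uM RO 20-1724, were treated with compounds plus TSH at EC80 (4 nM final). cAMP was measured by competitive HTRF (cryptate anti-cAMP antibody, cAMP-d2 acceptor).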

[17] = target: D(1A) dopamine receptor (Homo sapiens) (UniProt P21728); test: HTS Assay for Allosteric Agonists of the Human D1 Dopamine Receptor: Primary Screen for Potentiators (AID 488982); conditions: HEK293 T-REx D1 inducible cells, calcium flux, kinetic fluorescence; series mostly up to 8.37 µM
Summary of the method: as §1

[18] = target: Thyrotropin-releasing hormone receptor (Homo sapiens) (UniProt P34981); test: qHTS for Small Molecule Agonists and Allosteric Enhancers of Human TRH Receptor: Validation Screen for Agonists (AID 493127;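 active = calcium activation more than 3 SD above the typical response in the agonist read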;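 note: intracellular calcium rise by fluo-8 fluorescence before TRH EC20 addition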); conditions: TRH receptor agonist cell assay; at 2 µM; stronger effect = higher value
Chain of Thyrotropin-releasing hormone receptor (Homo sapiens) (P34981 whole entry, looked up): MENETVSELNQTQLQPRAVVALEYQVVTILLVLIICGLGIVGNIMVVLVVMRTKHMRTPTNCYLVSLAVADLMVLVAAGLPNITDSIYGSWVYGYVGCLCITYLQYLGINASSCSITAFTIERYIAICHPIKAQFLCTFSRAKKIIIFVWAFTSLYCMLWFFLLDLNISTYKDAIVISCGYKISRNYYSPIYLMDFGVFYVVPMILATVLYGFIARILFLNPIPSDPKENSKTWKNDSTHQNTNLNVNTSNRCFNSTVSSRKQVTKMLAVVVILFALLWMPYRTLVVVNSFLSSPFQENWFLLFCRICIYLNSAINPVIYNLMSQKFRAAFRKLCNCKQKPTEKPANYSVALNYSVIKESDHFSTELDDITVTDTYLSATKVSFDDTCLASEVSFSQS
Summary of the method: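 Gq-coupled calcium mobilization in TRHR cells after compound addition, monitored kinetically with fluo-8 dye on an FDSS reader.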

SMILES | outcome [1] | outcome [2] | Potency [3] | Potency [4] | Potency [5] | outcome [6] | Potency [7] | Potency [8] | Potency [9] | Potency [10] | Potency [11] | Potency [12] | Potency [13] | Potency [14] | outcome [15] | outcome [16] | Potency [17] | activation [18]
C[C@](Cc1ccc(O)c(O)c1)(NN)C(=O)O | inactive | inactive | 8.44 µM (active) | inactive | inactive | inactive | inactive | inactive | inactive | inactive |  |  |  |  |  |  |  | 
CC(/C=C/c1cccc(Oc2ccc(F)cc2)c1)N(O)C(N)=O (stereo unspecified) |  | inactive | inactive | inactive | inactive | inactive | inactive | inactive |  |  | inactive | inactive | inactive | inactive | inactive | inactive | inactive | 1% (inactive)
CNCCc1cnc(CCC(c2ccccc2)c2ccccc2)[nH]1 | inactive | inactive | inactive | inactive |  | inactive |  | inactive | inactive | inactive |  |  |  | inactive |  |  | inactive | 
CCCCCCCCCCC(C)(C)C(=O)Nc1c(OC)cc(OC)cc1OC | inactive | inactive | inactive | inactive | inactive | inactive | inactive |  |  | inactive |  |  |  | inactive |  |  | inactive | 
O=C1Cc2c([nH]c3ccc(Br)cc23)-c2ccccc2N1 | inactive | inactive |  | inactive |  | inactive | inactive |  |  |  |  |  |  | inactive | inactive | inactive | inactive | 9.25% (inactive)
C[C@H]1CC2C3CCC4=CC(=O)C=C[C@]4(C)[C@@]3(Cl)[C@@H](O)C[C@]2(C)[C@@]1(O)C(=O)CO (stereo partly specified) | inactive | inactive | inactive | inactive |  | inactive | inactive | inactive | inactive | inactive |  |  |  | inactive |  |  | inactive | 
O=C(O)c1ccccc1Nc1ccccc1 | inactive | inactive | inactive | inactive |  | inactive | inactive | inactive | inactive | inactive |  |  | inactive | inactive |  | inactive | inactive | -4.31% (inactive)
NC(=O)c1ccccc1 |  | inactive | inactive | inactive | inactive | inactive | inactive | inactive | inactive | inactive | inactive | inactive | inactive | inactive |  | inactive | inactive | 0.25% (inactive)
COc1ccc(CCn2nnnc2C2(c3ccc(C)cc3)CC2)cc1 | inactive | inactive | inactive | inactive | inactive | inactive | inactive | inactive | inactive | inactive |  |  |  | inactive |  |  | inactive | 
OC1(c2ccc(Cl)cc2)CCN(Cc2c[nH]c3ccccc23)CC1 | inactive | inactive | inactive |  |  | inactive |  |  | inactive | inactive |  |  |  | inactive |  | inactive |  | 7.75% (inactive)
CC[C@@H]1Cc2cc(O)ccc2C2=C1c1ccc(O)cc1C[C@H]2CC |  | inactive | inactive | 35.5 µM (active) and inactive | 31.6 µM (active) | inactive | inactive |  | inactive |  | inactive | inactive | 13.1 µM (active) | inactive | inactive | inactive |  | 6.69% (inactive)
